ANO1 block: mouse TMEM16A channel inhibition, primary screen | HEK293 TMEM16A/YFP iodide influx fluorescence, ionomycin | normalized B-score (activity score, 25-100; higher = stronger inhibition) at 10 µM | actives 1.2% (n = 310,000);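 active means ratio plate-corrected score three or more library SD toward inhibition, starting fluorescence score within five deviations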;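 further: score derived from kinetic fluorescence span divided by baseline fluorescence per well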
Kir21 block: Kir2.1 (mouse) channel inhibition | P35561 | HEK293-Kir2.1, FluxOR thallium flux fluorescence; stronger effect = lower value | B-score at 10 µM | actives 0.85% (n = 310,000) | AID 1672;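 active means fluorescence ratio B-score at or below minus 3 SD of library scores, with starting-brightness B-score within 2 SD, cut at about -4.2 in these data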;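 further: channel flux triggered by added potassium and thallium sulfate stimulus; B-score of peak minus minimum fluorescence over baseline after thallium stimulus; more negative B-score means stronger Kir2.1 block with less thallium influx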
Target sequence (P35561 whole entry, looked up): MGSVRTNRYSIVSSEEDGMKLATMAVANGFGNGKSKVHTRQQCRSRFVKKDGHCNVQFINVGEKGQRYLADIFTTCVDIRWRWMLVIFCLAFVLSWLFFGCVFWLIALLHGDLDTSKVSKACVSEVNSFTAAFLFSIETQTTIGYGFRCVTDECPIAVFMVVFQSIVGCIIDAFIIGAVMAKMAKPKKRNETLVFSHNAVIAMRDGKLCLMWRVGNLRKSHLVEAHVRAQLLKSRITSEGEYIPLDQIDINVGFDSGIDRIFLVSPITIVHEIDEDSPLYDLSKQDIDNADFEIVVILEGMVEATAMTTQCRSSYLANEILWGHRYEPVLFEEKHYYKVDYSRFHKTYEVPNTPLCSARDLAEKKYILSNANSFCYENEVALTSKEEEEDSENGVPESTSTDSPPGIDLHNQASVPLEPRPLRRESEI
KCNK9 block: blocks the human KCNK9 two-pore domain potassium channel. Q9NPC2. HEK293 KCNK9, FluxOR thallium flux fluorescence; stronger effect = lower value. B-score at 10 µM. actives 1.2% (n = 310,000). AID 488922;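 active means ratio B-score over 3 SD below the library mean, with starting fluorescence within 5 SD of its mean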;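 further: negative B-score means less thallium flux so channel inhibition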
KCNK3 block: human KCNK3 channel inhibition, primary screen. B-score at 10 µM. actives 0.84% (n = 340,000). O14649. CHO-KCNK3 thallium flux, FluxOR fluorescence; stronger effect = lower value;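 active means B-score under library mean minus 4 SD, starting fluorescence ratio at most library mean plus 5 SD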;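 further: more negative B-score means stronger inhibition of thallium flux through KCNK3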
ANO1 activ: mouse TMEM16A channel activation, primary screen; HEK293 TMEM16A/YFP-H148Q/I152L, iodide quench fluorescence; stronger effect = lower value; B-score at 10 µM; actives 0.3% (n = 340,000); AID 623877;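 active means fluorescence-ratio B-score plate-corrected deviation score at least 3 library SD below zero, with starting fluorescence score within 5 deviations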;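 further: channel opened by trigger with iodide after compound preincubation; score built on the fluorescence ratio of max minus min over baseline; more negative score means more quench and so TMEM16A activation or potentiation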
KCNK9 block conf: human KCNK9 inhibitor confirmation. shares compounds with KCNK9 block. actives 43% (n = 4,900). AID 492992. HEK293 KCNK9 cells, FluxOR thallium flux fluorescence. inhibition, % at 10 µM;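 active means thallium signal inhibited by more than 5 SD of the compound-free buffer control wells, on both duplicate plates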;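 further: 0% = assay buffer control wells without compound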
Kir2-1 spec: mouse Kir2.1 off-target activity of KCNK9 modulators; actives 4% (n = 4,900); AID 492993; shares compounds with KCNK9 block; inhibition, % at 10 µM; Kir2.1 cells, FluxOR thallium flux fluorescence;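 active means thallium signal drop more than 5 SD beyond the mean of the no-compound control wells, seen in both duplicate plates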;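 further: signal is fluorescence rise after thallium addition divided by baseline fluorescence; plate controls were assay buffer only for no effect and full block by chlorpromazine control for full effect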
KCNK9 uninduced: second counter-screen for KCNK9 modulators: effect in non-induced cells. shares compounds with KCNK9 block. non-induced KCNK9-HEK293, FluxOR thallium flux. inhibition, % at 10 µM. actives 40% (n = 4,900). AID 492997;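 active means thallium signal drop beyond 5 SD of the untreated control mean, on both duplicate plates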;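 further: plate controls were buffer only IC0 wells for no effect and SID17386958 at its maximal inhibitory level for full effect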
Numbers without * were called inactive; i = inactive; x = no result shown. The list is not random: actives were taken first. Their share in the collection is about 3.5%.

SMILES	ANO1 block	Kir21 block	KCNK9 block	KCNK3 block	ANO1 activ	KCNK9 block conf	Kir2-1 spec	KCNK9 uninduced
N#CCCN(C(=O)COc1ccc(Cl)cc1Cl)c1ccccc1	i	-0.8	i	i	i	x	x	x
Nc1nc(C2CCOCC2)cs1	i	-0.08	i	i	i	x	x	x
Cc1c(Cc2ccccc2)c(=O)oc2c(C)c(OCc3nn[nH]n3)ccc12	i	x	x	i	i	x	x	x
COc1cc(OC)c(/C=N/n2c(C)nnc2C)c(OC)c1	i	-0.23	i	i	i	x	x	x
COc1ccc(C/C(N)=N/OC(=O)COc2ccccc2C)cc1	i	0.6	i	i	i	x	x	x
O=C1c2ccccc2C(Nc2ccc(Cl)cn2)N1c1ccccn1 (configuration not stated)	i	-0.09	-9.8*	i	i	37%*	i	i
CCCCn1c(NC(=O)c2ccccc2)c(C#N)c2nc3ccccc3nc21	x	x	x	i	i	x	x	x
CCOC(=O)C1=C(C)N=C2SC(CC)C(=O)N2C1c1cccc(F)c1 (configuration not stated)	i	-1.1	-12*	i	i	36%*	i	34%*
CCN(CC)S(=O)(=O)c1cc(NS(=O)(=O)c2cccc(Cl)c2Cl)ccc1C	i	-1.7	i	i	i	x	x	x
CCOc1cc(/C=C/C(=O)N(CC)CC(=O)NCc2cccs2)cc(Cl)c1OC	i	-1.6	i	i	i	x	x	x
CCC(C)c1ccc2oc(-c3ccc(NC(=O)Cn4cnc5c(=O)n(C)c(=O)n(C)c54)cc3)nc2c1 (configuration not stated)	i	-0.01	i	i	i	x	x	x
Cc1ccc(C(c2nnnn2Cc2cccs2)N2CCN(Cc3ccc4c(c3)OCO4)CC2)cc1 (configuration not stated)	i	-2.2	-12*	i	i	i	i	32%*
Cn1c(=O)[nH]c(=O)c2c1[nH]c(=S)n2CCCc1ccccc1	x	-0.07	i	i	i	i	i	28%*
O=P(c1ccccc1)(c1ccccc1)c1nc(-c2ccc(Cl)cc2)oc1N1CCOCC1	i	0.12	i	i	i	x	x	x
COc1ccc(NC(=S)Nc2ccc(C)c(Cl)c2)cc1OC	i	-3.4	i	i	i	x	x	x
CCOC(=O)c1sc(NC(=O)CCN2CCN(CC)CC2)c(C(=O)OCC)c1C	i	0.87	i	i	i	x	x	x
COC(=O)C(C)N(C(=O)c1cccc2ccccc12)c1c(C)cccc1C (configuration not stated)	i	-1.9	-12*	i	i	52%*	i	32%*
Cn1c(=O)c(=O)n(C)c2cc(N3CCCCC3)c(NS(=O)(=O)c3ccc([N+](=O)[O-])cc3)cc21	i	0.03	i	i	i	x	x	x
C=CCn1cc(C(=O)NCCCOCC)c(=O)c2cc(S(=O)(=O)N(CC)CC)ccc21	i	-0.04	i	i	i	x	x	x
CC(C)CCC1=NN(C(=O)c2ccco2)C(O)(C(F)(F)F)C1 (configuration not stated)	i	-2.8	i	i	i	x	x	x
Cc1ccc(O)c(-c2cc(-c3ccc(F)cc3)no2)c1	i	-0.15	i	i	i	x	x	x
CCOC(=O)c1nn(-c2ccccc2F)c(-c2ccccc2)c1C(=O)c1ccccc1	i	-1.1	-11*	i	i	56%*	i	i
Cc1ccc(S(=O)(=O)N2CCC(=O)N(CCOCc3cccc(F)c3)CC2)cc1	i	1.1	i	i	i	x	x	x
CCC(=O)Nc1cccc(-c2nnc(-c3ccccc3)o2)c1	i	0.2	i	i	i	x	x	x
C/C(=N\Nc1cc(C(F)(F)F)ccc1Cl)c1ccccc1O	i	0.49	i	i	i	i	i	i
SMILES	ANO1 block	Kir21 block	KCNK9 block	KCNK3 block	ANO1 activ	KCNK9 block conf	Kir2-1 spec	KCNK9 uninduced
O=[N+]([O-])c1c(C(Cl)Cl)nn(-c2ccc(Cl)cc2)c1N1CCCCC1	i	0.36	i	i	i	i	i	i
O=C(CCn1c(=S)oc2ccccc21)Nc1cc([N+](=O)[O-])ccc1F	i	-0.18	i	i	i	x	x	x
Cn1ncc(Cl)c1C(=O)N1CCN(c2ncccn2)CC1	i	0.6	i	i	i	x	x	x
CCC(=O)NNC(=S)NC(=O)c1ccc(C)cc1	i	1.3	i	i	i	x	x	x
C=CCc1cc(C)ccc1OCC(O)CN1CCN(c2ccccc2)CC1 (configuration not stated)	i	-0.63	i	i	i	x	x	x
COc1ccc(C(=O)C2CCCN(C(=O)C3=CCCC3)C2)c(C)c1 (configuration not stated)	i	2	i	i	i	i	i	i
O=C1c2oc3ccc(Cl)cc3c(=O)c2C(c2ccccn2)N1CCCN1CCOCC1 (configuration not stated)	i	-1.2	i	x	x	x	x	x
CC(C)=CCc1c(-c2ccc(O)cc2O)oc2c3c(cc(O)c2c1=O)OC(C)(C)C=C3	25*	0.67	i	x	x	i	i	i
COc1ccccc1N(CC(=O)Nc1cc(S(=O)(=O)N(C)C)ccc1C)S(=O)(=O)c1cccs1	x	x	x	i	i	x	x	x
CCc1nnc(NC(=O)CSc2ccc(-c3ccccc3OC)nn2)s1	i	0.15	i	i	i	x	x	x
OC(CN(Cc1ccccc1)Cc1ccccc1)c1ccccc1 (configuration not stated)	x	x	x	i	i	x	x	x
Cc1cccc(NS(=O)(=O)c2cc(C(=O)N3CCc4ccccc4C3)ccc2Cl)c1C	i	-0.56	-15*	i	i	68%*	i	i
